In PubChem BioAssay (NCI):
Compounds without any hit were thinned out: in the full panel of roughly 79,000, 15% have a hit. Active and inactive are the calls of the source. Rule as the data show it: active = growth inhibition above about 70%; inactive = the rest.

Assays:
[1] = NCI Yeast Anticancer Drug Screen. Data for the rad50 strain (AID 155);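 also: 0% = growth of vehicle-only cultures of the same strain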; settings: S. cerevisiae rad50 strain growth inhibition, hits give high values
Method in brief: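 Genetically altered yeast (DNA repair pathway); compound treatment; growth inhibition vs vehicle ctrl.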

[2] = NCI Yeast Anticancer Drug Screen. Data for the mec2-1 strain (AID 157); settings: S. cerevisiae mec2-1 strain, hits give high values
Method in brief: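 Compounds were applied to mec2-1 yeast cells. Their growth was then compared with that of vehicle-treated cultures to give growth inhibition.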

[3] = NCI Yeast Anticancer Drug Screen. Data for the sgs1 mgt1 strain (AID 161);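 also: 0% = growth of cultures given vehicle only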; settings: S. cerevisiae sgs1 mgt1 strain, hits give high values
Method in brief: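 Yeast cells carrying a defined DNA-repair defect were exposed to test compounds. Growth inhibition was measured relative to vehicle-treated controls.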

[4] = NCI Yeast Anticancer Drug Screen. Data for the cln2 rad14 strain (AID 165);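 also: 0% = growth equal to vehicle treated cultures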; settings: S. cerevisiae cln2 rad14 strain, hits give high values
Method in brief: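 Strain: cln2 rad14 yeast, altered in cell cycle control and DNA damage repair. Read-out: growth inhibition vs vehicle.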

[5] = NCI Yeast Anticancer Drug Screen. Data for the bub3 strain (AID 167); settings: S. cerevisiae bub3 mutant strain, hits give high values
Method in brief: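 Yeast carrying a defined mutation is treated with each compound, and growth is compared with that of vehicle-exposed cells to give inhibition.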

[6] = NCI Yeast Anticancer Drug Screen. Data for the mlh1 rad18 strain (AID 175); settings: S. cerevisiae mlh1 rad18 strain growth inhibition, hits give high values
Method in brief: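 A repair-deficient yeast strain is exposed to test compound, and growth is scored relative to vehicle-treated controls.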

[7] = at 5.0 µM (retest, dose inferred, filed as 0.5)
[8] = at 50.0 µM (retest, dose inferred, filed as 5.0)

Measured: growth inhibition

Oc1ccc(/C=N/NC(=S)NC2CC3CC2C2C=CCC32)c(O)c1 (configuration not stated)
inactive: [1]; [7] 46% | [2]; [7] 33% | [3]; [7] 49% | [4]; [7] 26% | [5]; [7] 28% | [5]; [8] 52% | [6]; [7] 65%
active: [1]; [8] 96% | [1]; at 50.0 µM 87.8% | [2]; [8] 97% | [2]; at 50.0 µM 90.8% | [3]; [8] 98% | [3]; at 50.0 µM 92.5% | [4]; [8] 98% | [4]; at 50.0 µM 89.3% | [5]; at 50.0 µM 90.3% | [6]; [8] 96% | [6]; at 50.0 µM 90%

S=C1NC2=C(COC/C2=C\c2ccccc2Cl)C(c2ccccc2Cl)N1 (configuration not stated)
active: [1]; [7] 94% | [1]; [8] 94% | [1]; at 50.0 µM 76.9% | [2]; [8] 96% | [2]; at 50.0 µM 81.5% | [3]; [8] 97% | [3]; at 50.0 µM 79.2% | [4]; [8] 96% | [4]; at 50.0 µM 76.8% | [5]; [8] 96% | [5]; at 50.0 µM 82% | [6]; [7] 92% | [6]; [8] 94% | [6]; at 50.0 µM 81.3%
inactive: [2]; [7] 47% | [3]; [7] 55% | [4]; [7] 53% | [5]; [7] 58%

CC(=O)N(C)C1=C(Sc2ccc(C)cc2)C(=O)c2ccccc2C1=O
active: [1]; [7] 95% | [1]; [8] 99% | [1]; at 50.0 µM 99.5% | [2]; [7] 97% | [2]; [8] 100% | [2]; at 50.0 µM 99.7% | [3]; [7] 93% | [3]; [8] 100% | [3]; at 50.0 µM 99.8% | [4]; [7] 83% | [4]; [8] 99% | [4]; at 50.0 µM 99.5% | [5]; [7] 99% | [5]; [8] 99% | [5]; at 50.0 µM 99.6% | [6]; [7] 95% | [6]; [8] 99% | [6]; at 50.0 µM 99.7%

NC(=O)C1C(=O)c2cccc3c2C1(Br)C(Br)CCC3 (configuration not stated)
inactive: [1]; [7] 12% | [2]; [7] -5% | [3]; [7] 26% | [4]; [7] 2% | [5]; [7] 7% | [6]; [7] 12%
active: [1]; [8] 99% | [1]; at 50.0 µM 99.2% | [2]; [8] 100% | [2]; at 50.0 µM 99.4% | [3]; [8] 100% | [3]; at 50.0 µM 99.5% | [4]; [8] 98% | [4]; at 50.0 µM 98.8% | [5]; [8] 99% | [5]; at 50.0 µM 99.2% | [6]; [8] 99% | [6]; at 50.0 µM 99.3%

CN(C)CCNc1ccc([N+](=O)[O-])c2nc3ccccc3c(N)c12
inactive: [1]; [7] -34% | [1]; [8] -7% | [1]; at 50.0 µM -1.9% | [2]; [7] -37% | [2]; [8] 6% | [2]; at 50.0 µM -40.8% | [3]; [7] 34% | [3]; [8] -24% | [3]; at 50.0 µM 45.9% | [4]; [7] -17% | [4]; [8] 0% | [4]; at 50.0 µM 8.55% | [5]; [7] -8% | [5]; [8] 12% | [5]; at 50.0 µM -7.15% | [6]; [7] -53% | [6]; [8] -10% | [6]; at 50.0 µM 65.8%

CN(C)/C(N)=N\c1nc2ccc(Cl)cc2s1
inactive: [1]; [7] -13% | [1]; [8] 15% | [1]; at 50.0 µM 10.9% | [2]; [7] -4% | [2]; [8] -17% | [2]; at 50.0 µM 11.4% | [3]; [7] -17% | [3]; [8] 4% | [3]; at 50.0 µM 8.3% | [4]; [7] -20% | [4]; [8] -10% | [4]; at 50.0 µM 15.9% | [5]; [7] -1% | [5]; [8] 12% | [5]; at 50.0 µM -11.1% | [6]; [7] -3% | [6]; [8] 48% | [6]; at 50.0 µM 9.05%

O=[N+]([O-])c1ccc2c(c1)CCc1ccccc1-2
inactive: [1]; [7] 10% | [1]; at 50.0 µM 52.6% | [2]; [7] -18% | [2]; [8] 37% | [2]; at 50.0 µM -2.75% | [3]; [7] 12% | [4]; [7] -1% | [4]; [8] 33% | [4]; at 50.0 µM 9.4% | [5]; [7] -15% | [5]; at 50.0 µM 20.4% | [6]; [7] 16% | [6]; at 50.0 µM 68.7%
active: [1]; [8] 77% | [3]; [8] 75% | [3]; at 50.0 µM 76.6% | [5]; [8] 78% | [6]; [8] 89%

O=C1CSc2ccccc2-n2cccc21
active: [5]; [7] 77% | [5]; [8] 77%
inactive: [1]; [7] 5% | [1]; [8] 6% | [1]; at 50.0 µM 9.55% | [2]; [7] 11% | [2]; [8] 8% | [2]; at 50.0 µM 3.35% | [3]; [7] 6% | [3]; [8] -4% | [3]; at 50.0 µM 61.5% | [4]; [7] 32% | [4]; [8] 30% | [4]; at 50.0 µM -1.1% | [5]; at 50.0 µM -11.2% | [6]; [7] 5% | [6]; [8] 15% | [6]; at 50.0 µM 1.95%

CC(O[Si](C)(C)C(C)(C)C)C(=O)Sc1ccccn1 (configuration not stated)
inactive: [1]; [7] -1% | [1]; [8] 66% | [2]; [7] -9% | [3]; [7] -6% | [3]; [8] 54% | [4]; [7] -10% | [5]; [7] -6% | [6]; [7] -9% | [6]; [8] 48%
active: [1]; at 50.0 µM 95.3% | [2]; [8] 97% | [2]; at 50.0 µM 97.2% | [3]; at 50.0 µM 95.5% | [4]; [8] 84% | [4]; at 50.0 µM 85.9% | [5]; [8] 99% | [5]; at 50.0 µM 93.9% | [6]; at 50.0 µM 94.7%
